About 83,000 compounds went through this panel and 20% of them were active in at least one assay; those are over-represented in the sample as a whole.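 In brief: 96-well plates, 48 h treatment, single concentration, percent growth endpoint.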 Values without a mark were called inactive. The source made the active and inactive calls. Rule for the calls: active = growth percent below 10; inactive = the rest.

These results are taken from PubChem BioAssay (NCI).

What all share (assay): NCI-60 one-dose screen, 48 h (100 = growth as untreated, 0 = no growth, -100 = all killed)
What all share (details): 10 µM unless noted

Experiment [1] has as its system SK-MEL-2 melanoma.
Experiment [2] relates to SN12C renal.
The test system of experiment [3] is TK-10 renal.
The test system of experiment [4] is ACHN renal.
Experiment [5] relates to CAKI-1 renal.
Experiment [6] concerns A498 renal.
The test system of experiment [7] is UO-31 renal.
Experiment [8] relates to CCRF-CEM leukemia.
For experiment [9], the system named is MOLT-4 leukemia.

With `Fc1ccc2nc(-c3cc(-c4ccc5c(c4)OCO5)n[nH]3)[nH]c2c1`, the growth was 42.7% in experiment [1]; 65.2% in experiment [2]; 75.9% in [3]; 49% in experiment [4]; 41% in [5]; 71.7% in experiment [6].

Consider `Cc1ccc(Nc2c(C(N)=O)cnc3ccc(S(=O)(=O)Nc4cc(C)on4)cc23)cc1`, for which the growth in [1] was 109%; in experiment [2], 97.9%; in experiment [7], 78.2%; in [4], 89.2%; in experiment [6], 88.8%; in experiment [8], 100%. Moreover, in experiment [9], the growth is 101%.

Take `NC(Cc1ccc(O)cc1)C(=O)N/N=C/c1ccccc1O` (stereo not drawn): the growth in experiment [2] was 114%; in experiment [7], 74.6%; in experiment [3], 98%; in [4] it was 116%; in experiment [5], 107%; in [6] it was 103%. Further, the figures for the growth in experiment [8] and in experiment [9] were 81.2% and 75.6%, respectively.

Consider `COc1cc(-c2cc(-c3nc4ccc(F)cc4[nH]3)[nH]n2)cc(OC)c1OC`, for which the growth is 17.5% in experiment [1]; 33.8% in [2]; 26.1% in experiment [7]; 63.7% in [3]; 28.4% in experiment [5]; 8.73% (active) in experiment [6].

As for `OCC12CCCC(CO)(COC1)C2O` (stereo not drawn), the growth was 117% in experiment [1]; 101% in [2]; 113% in experiment [3]; 103% in experiment [4]; 97.9% in experiment [6]; -57.2% (active) in experiment [8]. In addition, in experiment [9], the growth was 126%.

Turning to `COc1cc2[nH]c(C(=O)c3cc(OC)c(OC)c(OC)c3)c(N)c2cc1C#CC1CC1`, the growth in experiment [1] is 34.7%; in experiment [2] it was 61%; in experiment [3], 92.2%; in experiment [4], 24.8%; in [6], -13.4% (active); in experiment [8] it was 24.9%. For the same molecule, the growth in experiment [9] is 44.5%.

As to `C/C(=N\Nc1ccc2ccccc2n1)c1ccccn1`, the growth is 17.5% in [2]; -39.2% (active) in [7]; 15.2% in [3]; -3.16% (active) in experiment [4]; -10.9% (active) in [5]; 11.1% in experiment [6]. Moreover, the figures for the growth in experiment [8] and in [9] were -5.75% (active) and 1.13% (active), respectively.

`COc1cc2[nH]c(C(=O)c3cc(OC)c(OC)c(OC)c3)c(N)c2cc1C#CCO`: the growth in [1] was 29.6%; in [2], 45.1%; in experiment [7], 31.5%; in experiment [3] it was 66.2%; in experiment [4], 23%; in [6], -16.8% (active). Further, the values for the growth in experiment [8] and in experiment [9] were 11.5% and 29.6%, respectively.

`Nc1c(C(=O)Nc2cccc(Cl)c2)sc2ncc(Cl)cc12`: the growth in experiment [2] is 79.3%; in experiment [7], 80.5%; in experiment [3], 118%; in experiment [4], 23.9%; in experiment [5], 82.6%; in experiment [6], 103%. Further, the growth in [9] is 75.8%.

Turning to `O=C(c1ccccc1)C(CN1CCOCC1)c1ccccc1` (stereo not drawn), the growth was -8.58% (active) in [1]; 28.1% in experiment [2]; 11.2% in [7]; 9.68% (active) in [3]; 93% in [6]; 4.53% (active) in [8]. The growth in [9] was 19.2%.

In the case of `COC(=O)C(N)CSC(c1ccccc1)(c1ccccc1)c1ccccc1` (stereo not drawn), the growth in experiment [2] is 39.9%; in [7], 52.6%; in experiment [3] it was 49.5%; in experiment [4] it was 57%; in experiment [6] it was 34.1%; in [8] it was 13.7%. For the same molecule, the growth in [9] was 8.4% (active).

As for `NC(=O)[C@@H]1CC2CCC1C2` (stereo partly drawn), the growth in experiment [1] was 119%; in experiment [2], 114%; in [7] it was 99.7%; in experiment [4], 102%; in experiment [6] it was 87.9%; in [8] it was 37.4%. For the same molecule, in experiment [9], the growth was 102%.

With `COc1cc(-c2cc(-c3nc4ccccc4[nH]3)[nH]n2)cc(OC)c1OC`, the growth is 47.4% in experiment [1]; 65.8% in experiment [2]; 39.8% in experiment [7]; 70.3% in experiment [3]; 38.8% in [5]; 17.2% in experiment [6].

With `CC(C)(C)c1ccc(OP(=S)(N/N=C/c2ccccc2O)Oc2ccc(C(C)(C)C)cc2)cc1`, the growth was 72.6% in [2]; 61% in experiment [7]; 74.4% in experiment [3]; 87.7% in experiment [4]; 62.7% in experiment [5]; 89.9% in [6]. In addition, in experiment [8], the growth is 68.6%.

With `Nc1c(C(=O)Nc2cccc(Br)c2)sc2nc3c(cc12)C(=O)CCC3`, the growth was 30.8% in experiment [1]; 45.2% in [2]; 56.9% in [7]; 58.8% in experiment [4]; 64% in experiment [5]; -3.99% (active) in [6].

As for `CC(C)(C)CC(C)(C)c1ccc(OCCOCC[N+](C)(C)CC(=O)[O-])cc1`, the growth in experiment [1] was 117%; in experiment [2], 103%; in experiment [7], 98.5%; in [3] it was 109%; in experiment [4] it was 111%; in experiment [6], 104%. For the same molecule, in [9], the growth is 94.2%.

With `Cc1cc(Cl)c2c(N(C)C)cccc2n1`, the growth in experiment [2] was 102%; in [7], 91.1%; in experiment [3], 125%; in experiment [4] it was 112%; in experiment [5] it was 99.9%; in experiment [6], 92.1%. The growth in experiment [9] was 97.6%.

With `O=c1c(CNc2ccc(S(=O)(=O)Nc3ncccn3)cc2)coc2ccccc12`, the growth in [1] is 95.9%; in experiment [2], 90.1%; in experiment [7], 74.9%; in [4] it was 89.9%; in experiment [5], 130%; in experiment [6] it was 102%.

As to `COc1ccc(-c2cc(/C=C/C(=O)c3ccc(OC)c(OC)c3)[nH]n2)cc1`, the growth in experiment [1] is 69.2%; in experiment [2] it was 17.6%; in experiment [3], 31.4%; in experiment [4], 29.8%; in [5], 62.8%; in [6], -4.05% (active).

Turning to `CC(C)=CCC/C(C)=C/CC/C(C)=C/CSC[C@H](NC(=O)CCCCCN1CCN(C)CC1)C(=O)NC1CCCCCC1`, the growth is 88.2% in experiment [1]; 87.4% in [2]; 56% in [7]; 94.2% in experiment [3]; 66% in [4]; 77.3% in experiment [6]. Also, the results for the growth in experiment [8] and in [9] were 19.9% and 38.4%, respectively.

`O=C(CI)Nc1ccc(O)c2ccccc12`: the growth in [1] is -1.68% (active); in experiment [2] it was -34.9% (active); in [7], -28.7% (active); in experiment [3], -34% (active); in experiment [4], 6.99% (active); in experiment [6] it was 95%. Moreover, the growth in experiment [8] is -26.7% (active); in experiment [9], -23.6% (active).

For `COc1ccc(C(=O)/C=C/c2cc(-c3cc(OC)c(OC)c(OC)c3)n[nH]2)cc1OC`, the growth was 22.6% in [1]; 5.5% (active) in [2]; -84.8% (active) in [7]; -86.2% (active) in experiment [4]; -67% (active) in experiment [5]; 4.21% (active) in experiment [6]. Also, the growth in [8] is -18.6% (active); in experiment [9], -1.18% (active).

On to `NS(=O)(=O)c1ccc(CCNC(=O)/C=C/c2ccc(Cl)cc2)cc1`, for which the growth in experiment [1] is 106%; in experiment [2] it was 92.9%; in [7] it was 83.7%; in experiment [3], 121%; in experiment [6] it was 89%; in experiment [8], 91.1%. Also, in experiment [9], the growth is 74.6%.

For `O=C1C=C(C(O)c2ccc(O)cc2)C(=O)c2ccccc21` (stereo not drawn), the growth is 109% in [1]; 107% in experiment [2]; 69.2% in [7]; 103% in experiment [3]; 92.7% in experiment [4]; 104% in [6]. Moreover, the growth in [9] was 84.8%.

On to `C/C(=N\Nc1cc(C)c2cc(C)ccc2n1)c1ccccn1`, for which the growth in [2] is 14.8%; in experiment [7], -91% (active); in experiment [3], -22.2% (active); in experiment [4] it was -100% (active); in experiment [5], -16.3% (active); in experiment [6], 20.9%. The growth in [9] was -17.2% (active).

As for `C/C(=N\Nc1cc(C)c2ccccc2n1)c1ccccn1`, the growth in experiment [2] was 18.2%; in [7] it was -86% (active); in experiment [3], -12.9% (active); in experiment [4], -47.1% (active); in [5], -15.1% (active); in experiment [6], 19.2%. Moreover, the growth in experiment [8] was -20.2% (active); in experiment [9], -18.7% (active).

As for `O=C(NC(Cc1cn(Cc2ccccc2)cn1)C(=O)O)OCC1c2ccccc2-c2ccccc21` (stereo not drawn), the growth in [2] is 108%; in [7], 85.1%; in experiment [3], 105%; in [4], 104%; in experiment [5] it was 103%; in [6], 102%. In addition, the growth is 111% in [8] and 83.6% in [9].

In the case of `Cc1nnc2nc(N)[nH]n2c1=O`, the growth was 118% in experiment [2]; 84.7% in [7]; 89.8% in [3]; 109% in experiment [4]; 111% in experiment [5]; 118% in [6]. Further, the growth in [8] was 109%.

For `COc1cc(C(=O)/C=C/c2cc(-c3ccc4c(c3)OCO4)n[nH]2)cc(OC)c1OC`, the growth in experiment [1] was 84.7%; in [2], 25.7%; in [7], 39.4%; in experiment [3], 67%; in experiment [5], 66.3%; in experiment [6] it was 4.49% (active).

As to `Nc1nc2c(c(=O)[nH]1)C(c1ccc3c(c1)OCO3)C=C(C(=O)O)N2` (stereo not drawn), the growth in experiment [1] is 116%; in [2], 113%; in [3], 117%; in experiment [5], 97.1%; in experiment [6], 94.7%; in experiment [8] it was 126%. Also, the growth in experiment [9] was 106%.

With `C#Cc1cc2c(N)c(C(=O)c3cc(OC)c(OC)c(OC)c3)[nH]c2cc1OC`, the growth in experiment [1] was 15.6%; in [2], 67.9%; in experiment [7] it was 35.7%; in [3], 58.6%; in [4], 35.7%; in experiment [6] it was -19.1% (active). Further, the growth in [9] was 32%.
